Assay outcomes as filed in PubChem.
Only some compounds are listed: those with a hit (about 3.2% of all), similar ones and a draw of the others.
GLP1R inv ag: GLP-1 receptor (human) inverse agonism; P43220; HEK293 GLP-1R CRE-luciferase, luminescence, 24 h; GLP-1R form is constitutively active; Potency, µM (highest dose often 38.3 µM), for inactives: at the highest dose activity change, negative = inhibition, usual class: inhibitors; 1.6% of 410,000 active; AID 624417; further: on the % scale 0 is the no-effect control and ±100 the full control effect; nearly all actives have a fitted effect of over 55% in size
Target sequence (P43220 whole entry, looked up): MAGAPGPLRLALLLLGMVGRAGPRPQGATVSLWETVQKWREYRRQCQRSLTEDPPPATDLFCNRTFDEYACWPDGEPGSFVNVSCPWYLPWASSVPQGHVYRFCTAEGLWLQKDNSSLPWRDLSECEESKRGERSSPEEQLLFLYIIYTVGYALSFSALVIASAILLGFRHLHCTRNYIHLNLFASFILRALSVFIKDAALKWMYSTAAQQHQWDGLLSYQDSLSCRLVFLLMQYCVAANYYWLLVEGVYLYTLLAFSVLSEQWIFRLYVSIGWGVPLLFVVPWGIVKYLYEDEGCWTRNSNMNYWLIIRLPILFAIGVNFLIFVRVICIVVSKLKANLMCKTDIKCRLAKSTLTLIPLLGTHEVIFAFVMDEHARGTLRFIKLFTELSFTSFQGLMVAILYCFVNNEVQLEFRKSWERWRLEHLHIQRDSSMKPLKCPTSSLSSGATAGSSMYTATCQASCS
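Luminescence readout: a drop in cAMP-driven luciferase signal flags inverse agonism at a constitutively active GLP-1R stably expressed in HEK293. Compound exposure lasted 24 hr at 37 deg C, 5% CO2.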
HEK293 tox: cytotoxic in the GLP-1 receptor inverse agonist counter-screen; HEK293 cAMP-luciferase reporter cells, luminescence, 24 h; Potency, µM (highest dose often 38.3 µM), without a hit: at the top dose activity change, negative = inhibition, actives largely listed as inhibitors; 0.13% of 410,000 active; AID 624418;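 further: loss of luciferase light is scored as toxicity; on the % scale 0 is the no-effect control and ±100 the full control effect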
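Step one: seed cells (200 cells/uL, DMEM with 10% Nu serum, 1% pen-strep). Step two: 12-hour incubation at 37 deg C. Step three: pin 23 nL compound, incubate 24 hr. Step four: add luciferase reagent, read luminescence 12 min later.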
GLP-1R agonist: activates the human GLP-1 receptor; P43220; HEK293 GLP-1R CRE-luciferase, luminescence, 4-6 h; cells express a hypersensitive GLP-1R form; Potency, µM (top dose mostly 45.6 µM), for inactives: top-dose activation, most hits filed as activators; 0.007% of 380,000 active; AID 624172; further: % of control where 0% means no effect
ClpP mod: qHTS Assay for Activators of ClpP | purified B. subtilis ClpP, FRET peptide cleavage, 20 min | 1.9% of 340,000 active | Potency, µM (series often up to 57.5 µM), inactives show top-dose activity change, negative = active | ATP-dependent Clp protease proteolytic subunit (Bacillus subtilis (strain 168)), P80244; active means well fitted falling curve with a large enough effect; inconclusive means small, poorly fitted or top-dose-only effect; inactive means no such curve, though single readings can be large or run the other way; further: the source files actives as falling curves though it sought activators and does not explain the sign; nearly all actives have a fitted effect of over 65% in size
Target sequence (P80244 whole entry, looked up): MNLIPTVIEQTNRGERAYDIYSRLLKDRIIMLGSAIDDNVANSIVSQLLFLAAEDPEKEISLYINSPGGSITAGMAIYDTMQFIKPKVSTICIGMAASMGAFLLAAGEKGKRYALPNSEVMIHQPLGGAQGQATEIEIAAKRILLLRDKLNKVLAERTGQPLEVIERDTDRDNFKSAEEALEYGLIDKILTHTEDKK
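Buffer: 100 mM Tris/HCl pH8, 100 mM KCl, 0.05% low protease BSA, 2.5% glycerol, 0.01% Tween-20. ClpP 10 microg/mL final; 20 min RT; delta FRET normalized to ADEP and DMSO controls.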
The depositor's hits bear a star; ? = inconclusive; nt = not tested or not shown; ! = a repeat was not active. Unless noted, the call rests on the fitted dose curve; in most records, active means well fitted curve in the direction sought with a large enough effect; inconclusive means small, poorly fitted or top-dose-only effect, or another doubt; inactive means no such curve, though single readings can be large; an effect the other way counts as inactive or inconclusive. Potency means the concentration at half of the fitted maximal effect.

SMILES | GLP1R inv ag | HEK293 tox | GLP-1R agonist | ClpP mod
COc1ccc(Cn2c(C)nc3c(c2=O)c2nc4ccccc4nc2n3Cc2ccco2)cc1 | 61% | -3% | -2% | ?
O=C(c1cccc(F)c1)N1CCN(c2cccc(Cl)c2)CC1 | ? | ? | 2% | 28µM*
C/C(=N\NC(=S)NC(C)C)c1ccc2c(c1)OCCO2 | 10µM* | 4.5µM* | 7% | 1%
Cc1coc2c(C)c3oc(=O)c(CC(=O)N4CCCCC4)c(C)c3cc12 | 2% | 4% | nt | -18%
Cc1c(Cl)cccc1NC(=O)c1ccc2c(c1)CCCN2S(C)(=O)=O | -5% | -4% | nt | -1%
Cc1ccc(O)c(C(=O)c2cnn(C(=O)COc3ccc(Cl)cc3)c2)c1 | -22% | 3% | -5% | 16µM*
COc1cccc(/C=N/n2c(N)c(S(=O)(=O)c3cccs3)c3nc4ccccc4nc32)c1 | 1% | 14% | 6% | 2.8µM*
COc1ccc(C2Nc3ccccc3C(=O)N2Cc2ccco2)cc1COc1c(C)cccc1C (stereo not drawn) | nt | nt | nt | 4%
Cc1ccccc1C=O | 5% | 4% | 1% | 1%
O=c1c2ccccc2nc(SCc2nc(-c3ccccc3)no2)n1-c1ccc(F)cc1 | 3.5µM* | -7% | -2% | -1%
COc1ccc(CCNc2ncnc3c2c(-c2ccccc2)cn3-c2ccc(Cl)cc2)cc1OC | -3% | -2% | nt | 22µM*
O=c1[nH]c2ccccc2c(=O)n1Cc1ccccc1 | 3% | -3% | 30% | 35µM*
O=C(Nc1cccc2cccnc12)c1ccc(F)cc1 | 8% | 0% | nt | 0%
COC(=O)c1ccc(NC(=O)Cn2c(=O)nc(-c3ccccc3)c3ccccc32)cc1 | 8% | -3% | nt | -11%
Cc1cc(C)c2nc(N3CCC(C(=O)NCC4CCCO4)CC3)sc2c1 (stereo not drawn) | ? | -2% | -1% | -1%
CS(=O)(=O)N1CCc2cc(C(=O)Nc3ccc(C(F)(F)F)cc3)ccc21 | -14% | -18% | nt | 10%
CCCn1c(=NC(=O)c2ccco2)c(C(=O)OCC)cc2c(=O)n3ccccc3nc21 | 169% | 149% | 4% | 18µM*
COc1ccc(-c2cc(C(=O)N3CCc4ccccc4C3)no2)cc1 | ? | -10% | 3% | -3%
Cc1nc(NCc2ccco2)c2oc3ccccc3c2n1 | ? | -13% | 24% | 14µM*
O=C(NCc1cccc(Cl)c1)c1ccc(NC(=O)N2CC3CCCN3c3ccccc32)cc1 (stereo not drawn) | ? | -5% | nt | -11%
CN1CC(=O)Nc2cc(C(=O)O)ccc21 | 6% | -5% | nt | -8%
Cn1c(=S)c2[nH]c(SCCN)nc2n(C)c1=O | ? | 3.2µM* | -3% | 1%
CCC12C(=O)C(CC)(C(c3ccccc3)=C1c1ccccc1)[C@@H]1C(=O)N(c3ccccc3)C(=O)C12 (stereo partly drawn) | 3.2µM* | 3% | 4% | 2%
CCN(CC)S(=O)(=O)c1ccc2c(c1)N(CC(=O)Nc1ccccc1F)C(=O)C1CCCN21 (stereo not drawn) | 12% | 3% | nt | -2%
Cc1cc(C)n(-c2nc3ccccc3nc2Nc2ccc3[nH]c(=O)[nH]c3c2)n1 | 0% | ? | -5% | 1%
SMILES | GLP1R inv ag | HEK293 tox | GLP-1R agonist | ClpP mod
Cc1ccc(Nc2nc(N)nc(CCl)n2)cc1 | ? | -5% | 17% | nt
CN(N=O)c1ccc(/C=C2\C=Cc3ccccc32)cc1 | nt | nt | nt | 0%
O=C(c1ccccc1Cl)N(Cc1ccco1)Cc1ccco1 | -16% | 2% | nt | 1%
Cc1ccc(C(=O)Nc2ncc3c(Cl)cccc3n2)cc1 | 7.1µM* | -24% | -33% | -3%
COc1cccc(-c2cc3nc(-c4ccccc4)cc(N4CCN(C(=O)c5ccoc5)CC4)n3n2)c1 | ? | 7% | -1% | 4%
COc1ccc(OC)c(-c2cc(C(=O)Nc3c(C)nn(Cc4ccc(Cl)cc4)c3C)no2)c1 | 0% | 4% | 20% | 35µM*
Nc1cc(N)cc(N)c1 | nt | nt | nt | -6%
O=C(Cc1cccs1)Nc1nnc(-c2ccncc2)s1 | 9% | 10% | -11% | 28µM*
CC(=O)c1cccc(NC(=S)NCc2ccco2)c1 | -17% | -30% | -5% | 3%
Cc1cc(C)c(S(=O)(=O)c2ccccc2)c(OC(=O)c2c(Cl)cc(Cl)cc2Cl)n1 | 7.9µM* | ? | -11% | -3%
CCOc1ccc(-c2cn3c(n2)sc2cc(C(=O)NCCCN(CC)CC)ccc23)cc1 | 10µM* | ? | nt | ?
CCCSCCCNC(=O)Cn1c(-c2cccs2)cc2ccccc21 | ? | 20% | nt | 28µM*
COC(=O)[C@@]12CCCCN1[C@H](c1ccc(-c3ccc(F)cc3)c(OC)c1)[C@@H]1C(=O)N(C)C(=O)[C@@H]12 | 10µM* | -14% | -1% | -13%
COc1ccc(NC(=O)C2(c3ccc(NC(=O)c4ccc(OC(C)=O)cc4)cc3)CCCC2)cc1 | -20% | -12% | -3% | -14%
CCc1nc2ccc(C(=O)NCCc3ccccn3)cn2c1N(C)Cc1cccs1 | -19% | -1% | -4% | -4%
COC(=O)c1ccc(C23CC4(C2)[C@H](CN(C)[C@@H]4c2ccccc2)C3c2ccc(C(F)(F)F)cc2)cc1 (stereo partly drawn) | 10µM* | -10% | -4% | -7%
COc1cc(C(=O)C(=O)N2CCN(c3ccccc3)CC2)cc(OC)c1OC | ? | -21% | nt | -1%
C/C(=N\Nc1nc(C(C)(C)C)cs1)c1ccccc1 | 8.9µM* | 2% | -1% | 0%
CCCc1cc(=O)n2[nH]c(C)cc2n1 | 6% | 6% | 4% | 32µM*
CCN(CC)C(=O)c1cc2c(=O)n3cccc(C)c3nc2n1C | 12% | 7% | 8% | 32µM*
COc1ccc(-c2cc3ccccc3n2CC(O)CN2CCN(CCO)CC2)cc1 (stereo not drawn) | 10µM* | 1% | -1% | 4%
CCCN1C2CCCC1CC(NC(=O)c1cccc([N+](=O)[O-])c1)C2 (stereo not drawn) | -13% | 3% | 2% | 28µM*
CCOc1ccc(-c2cn3c(n2)sc2cc(C(=O)NCCCN4CCCCCC4)ccc23)cc1 | 8% | -7% | nt | -18%
CCc1ccc(NC(=O)C(C)Oc2nnc(-c3cccs3)c(-c3cccs3)n2)cc1 (stereo not drawn) | 10µM* | -18% | 0% | -1%
COc1cccc(NC(=O)Nc2cccn(Cc3ccc(C)cc3)c2=O)c1 | ? | -4% | 7% | 3%
SMILES | GLP1R inv ag | HEK293 tox | GLP-1R agonist | ClpP mod
N#Cc1nc(-c2ccc(Cl)cc2)oc1NCCc1ccccn1 | 37% | -2% | 0% | 32µM*
CCCCn1c(NC(=O)CC)c(C#N)c2nc3ccccc3nc21 | 1% | 17% | 0% | 16µM*
O=C(c1cc(COc2ccc(F)cc2Cl)on1)N1C[C@H]2CC[C@H]1C2 | ? | 5% | 11% | 28µM*
CCOc1ccc(NC(=O)c2cc(S(=O)(=O)N3CCN(c4ccccc4F)CC3)ccc2F)cc1 | ? | 3% | nt | -5%
CCOC(=O)N1CCN(C(=O)c2ccc3c(c2)N(Cc2ccccc2)CCS3)CC1 | -6% | -3% | 1% | 4%
CC(=O)c1ccc(OC(=O)c2c(-c3ccccc3Cl)noc2C)cc1 | 0% | 7% | nt | -8%
